Consider one molecule from ChEMBL document CHEMBL2218924, “A broad activity screen in support of a chemogenomic map for kinase signalling research and drug discovery” (Biochem J, 2013).

Experiment [1] concerns the target T1, Serine/threonine-protein kinase TBK1 (Homo sapiens) (UniProt Q9UHD2).
T1 sequence (whole entry): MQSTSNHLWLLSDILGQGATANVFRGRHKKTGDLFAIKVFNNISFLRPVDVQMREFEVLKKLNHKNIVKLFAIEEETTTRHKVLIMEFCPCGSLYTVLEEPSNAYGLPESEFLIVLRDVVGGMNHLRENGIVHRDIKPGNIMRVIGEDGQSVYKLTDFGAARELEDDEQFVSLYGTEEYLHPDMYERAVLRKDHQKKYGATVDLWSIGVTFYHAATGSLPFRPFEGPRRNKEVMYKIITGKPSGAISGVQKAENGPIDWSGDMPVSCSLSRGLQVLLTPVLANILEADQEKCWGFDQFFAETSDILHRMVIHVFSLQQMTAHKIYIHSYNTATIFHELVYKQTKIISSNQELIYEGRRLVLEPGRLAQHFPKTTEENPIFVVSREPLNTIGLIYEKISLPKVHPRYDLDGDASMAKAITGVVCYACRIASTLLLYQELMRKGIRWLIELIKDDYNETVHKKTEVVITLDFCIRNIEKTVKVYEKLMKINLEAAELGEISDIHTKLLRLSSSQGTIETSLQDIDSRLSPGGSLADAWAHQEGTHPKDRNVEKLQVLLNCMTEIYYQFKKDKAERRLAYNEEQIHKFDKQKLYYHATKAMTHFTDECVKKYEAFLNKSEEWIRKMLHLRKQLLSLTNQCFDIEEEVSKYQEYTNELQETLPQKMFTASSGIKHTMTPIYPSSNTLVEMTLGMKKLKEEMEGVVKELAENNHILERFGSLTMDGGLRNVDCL
The conditions noted are these: at 10 µM.

The target of experiment [2] is T2, TGF-beta receptor type-1 (Homo sapiens) (UniProt P36897).
T2 sequence (whole entry): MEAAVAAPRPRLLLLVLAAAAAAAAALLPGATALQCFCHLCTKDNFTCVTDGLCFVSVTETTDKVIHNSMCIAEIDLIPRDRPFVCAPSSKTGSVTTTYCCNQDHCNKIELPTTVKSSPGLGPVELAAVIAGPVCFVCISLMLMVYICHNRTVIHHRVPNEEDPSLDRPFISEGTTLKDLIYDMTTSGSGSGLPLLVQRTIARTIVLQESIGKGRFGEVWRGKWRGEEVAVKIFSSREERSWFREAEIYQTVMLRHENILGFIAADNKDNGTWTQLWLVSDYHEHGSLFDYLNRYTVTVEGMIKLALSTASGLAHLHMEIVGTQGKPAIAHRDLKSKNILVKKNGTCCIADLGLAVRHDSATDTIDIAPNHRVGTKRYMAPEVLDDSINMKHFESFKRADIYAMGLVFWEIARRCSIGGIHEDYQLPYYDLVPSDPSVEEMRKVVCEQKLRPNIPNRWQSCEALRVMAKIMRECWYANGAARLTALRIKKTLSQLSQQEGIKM
Conditions: at 1 µM.

Experiment [3] addresses T2, TGF-beta receptor type-1 (Homo sapiens). The conditions noted are these: at 10 µM.
Experiment [4] deals with Insulin-like growth factor 1 receptor (Homo sapiens) (UniProt P08069). Conditions: at 1 µM.
Sequence of Insulin-like growth factor 1 receptor (Homo sapiens) (P08069 31-736 limits assumed): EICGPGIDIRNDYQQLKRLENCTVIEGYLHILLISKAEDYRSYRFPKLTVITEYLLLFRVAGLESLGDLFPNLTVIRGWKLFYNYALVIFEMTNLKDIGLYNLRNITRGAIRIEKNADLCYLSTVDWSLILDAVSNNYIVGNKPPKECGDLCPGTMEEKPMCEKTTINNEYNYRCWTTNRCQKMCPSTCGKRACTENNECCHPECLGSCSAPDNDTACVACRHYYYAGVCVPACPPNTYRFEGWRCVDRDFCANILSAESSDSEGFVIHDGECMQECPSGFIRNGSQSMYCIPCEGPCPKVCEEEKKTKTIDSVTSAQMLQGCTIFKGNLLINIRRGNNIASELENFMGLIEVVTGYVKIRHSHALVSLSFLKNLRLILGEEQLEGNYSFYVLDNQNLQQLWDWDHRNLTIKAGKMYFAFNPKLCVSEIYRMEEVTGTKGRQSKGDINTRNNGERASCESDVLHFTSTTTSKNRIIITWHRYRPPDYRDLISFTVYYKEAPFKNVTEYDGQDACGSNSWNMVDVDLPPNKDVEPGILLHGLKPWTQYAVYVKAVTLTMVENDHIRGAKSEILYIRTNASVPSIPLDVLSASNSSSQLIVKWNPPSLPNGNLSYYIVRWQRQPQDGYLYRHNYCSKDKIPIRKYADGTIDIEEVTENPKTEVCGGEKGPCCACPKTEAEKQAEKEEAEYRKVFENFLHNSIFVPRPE
Sequence of Insulin-like growth factor 1 receptor (Homo sapiens) (P08069 741-1367 limits assumed): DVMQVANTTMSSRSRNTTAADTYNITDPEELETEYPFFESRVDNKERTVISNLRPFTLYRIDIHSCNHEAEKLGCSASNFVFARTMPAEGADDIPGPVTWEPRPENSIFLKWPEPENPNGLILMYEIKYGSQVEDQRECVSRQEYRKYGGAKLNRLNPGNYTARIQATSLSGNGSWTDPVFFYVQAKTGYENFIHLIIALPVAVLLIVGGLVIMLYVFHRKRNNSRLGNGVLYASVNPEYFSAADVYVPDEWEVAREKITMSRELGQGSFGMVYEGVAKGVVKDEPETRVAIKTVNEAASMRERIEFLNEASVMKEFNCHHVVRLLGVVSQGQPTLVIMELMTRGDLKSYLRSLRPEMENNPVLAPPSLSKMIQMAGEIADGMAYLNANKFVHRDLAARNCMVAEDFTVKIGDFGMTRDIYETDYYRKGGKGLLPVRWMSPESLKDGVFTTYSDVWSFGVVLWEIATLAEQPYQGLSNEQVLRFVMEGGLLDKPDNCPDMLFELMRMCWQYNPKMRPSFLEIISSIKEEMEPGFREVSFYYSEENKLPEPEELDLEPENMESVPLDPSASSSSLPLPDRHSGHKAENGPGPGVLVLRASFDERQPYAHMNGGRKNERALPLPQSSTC
Experiment [5] shares this target. The conditions noted are these: at 10 µM.
The target of experiment [6] is T3, Inhibitor of nuclear factor kappa-B kinase subunit alpha (Homo sapiens) (UniProt O15111).
T3 sequence (whole entry): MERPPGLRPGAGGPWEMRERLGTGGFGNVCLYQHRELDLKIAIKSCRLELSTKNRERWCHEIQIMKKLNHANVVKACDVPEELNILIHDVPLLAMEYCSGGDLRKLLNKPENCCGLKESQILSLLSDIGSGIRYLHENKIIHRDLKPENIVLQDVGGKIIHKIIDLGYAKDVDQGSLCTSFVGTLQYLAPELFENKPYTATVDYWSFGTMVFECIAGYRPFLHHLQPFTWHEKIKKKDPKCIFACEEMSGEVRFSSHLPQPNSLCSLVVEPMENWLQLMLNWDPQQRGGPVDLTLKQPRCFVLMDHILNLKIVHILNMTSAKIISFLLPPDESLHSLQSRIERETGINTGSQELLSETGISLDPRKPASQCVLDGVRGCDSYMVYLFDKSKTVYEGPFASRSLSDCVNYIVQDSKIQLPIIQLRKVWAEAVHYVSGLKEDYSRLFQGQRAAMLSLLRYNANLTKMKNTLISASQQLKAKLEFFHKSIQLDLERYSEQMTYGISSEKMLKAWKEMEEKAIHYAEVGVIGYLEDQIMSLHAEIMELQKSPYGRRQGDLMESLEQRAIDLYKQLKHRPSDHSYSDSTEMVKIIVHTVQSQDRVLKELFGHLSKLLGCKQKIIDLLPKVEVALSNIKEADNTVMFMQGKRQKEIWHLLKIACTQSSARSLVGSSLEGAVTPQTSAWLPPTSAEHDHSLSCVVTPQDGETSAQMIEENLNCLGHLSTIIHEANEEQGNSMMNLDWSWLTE
The conditions noted are these: at 1 µM.

Experiment [7] has as its target T3, Inhibitor of nuclear factor kappa-B kinase subunit alpha (Homo sapiens). Conditions: at 10 µM.
Experiment [8] has as its target T4, Inhibitor of nuclear factor kappa-B kinase subunit beta (Homo sapiens) (UniProt O14920).
T4 sequence (whole entry): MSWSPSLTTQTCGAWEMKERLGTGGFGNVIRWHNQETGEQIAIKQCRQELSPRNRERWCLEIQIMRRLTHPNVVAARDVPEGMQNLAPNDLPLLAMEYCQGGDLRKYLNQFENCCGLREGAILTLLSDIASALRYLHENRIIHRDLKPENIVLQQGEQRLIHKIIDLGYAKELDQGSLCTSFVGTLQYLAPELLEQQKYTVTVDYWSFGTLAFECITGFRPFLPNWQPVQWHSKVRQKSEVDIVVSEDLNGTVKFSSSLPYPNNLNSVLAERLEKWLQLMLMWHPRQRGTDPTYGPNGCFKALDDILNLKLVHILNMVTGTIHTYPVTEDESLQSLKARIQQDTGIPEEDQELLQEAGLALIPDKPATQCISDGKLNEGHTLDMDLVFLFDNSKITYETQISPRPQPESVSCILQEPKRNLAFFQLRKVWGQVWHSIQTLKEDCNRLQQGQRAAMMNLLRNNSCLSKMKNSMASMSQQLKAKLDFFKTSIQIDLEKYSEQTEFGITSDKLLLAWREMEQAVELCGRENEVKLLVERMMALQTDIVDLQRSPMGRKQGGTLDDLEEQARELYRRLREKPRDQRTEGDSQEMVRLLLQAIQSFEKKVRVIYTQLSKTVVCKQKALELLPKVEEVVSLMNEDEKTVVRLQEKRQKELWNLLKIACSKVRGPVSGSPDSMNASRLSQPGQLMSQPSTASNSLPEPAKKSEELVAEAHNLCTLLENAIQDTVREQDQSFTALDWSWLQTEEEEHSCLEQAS
The conditions noted are these: at 1 µM.

The target of experiment [9] is T4, Inhibitor of nuclear factor kappa-B kinase subunit beta (Homo sapiens). Conditions: at 10 µM.
The target in experiment [10] is Insulin receptor (Homo sapiens) (UniProt P06213). Conditions: at 1 µM.
Sequence of Insulin receptor (Homo sapiens) (P06213 28-758 limits assumed): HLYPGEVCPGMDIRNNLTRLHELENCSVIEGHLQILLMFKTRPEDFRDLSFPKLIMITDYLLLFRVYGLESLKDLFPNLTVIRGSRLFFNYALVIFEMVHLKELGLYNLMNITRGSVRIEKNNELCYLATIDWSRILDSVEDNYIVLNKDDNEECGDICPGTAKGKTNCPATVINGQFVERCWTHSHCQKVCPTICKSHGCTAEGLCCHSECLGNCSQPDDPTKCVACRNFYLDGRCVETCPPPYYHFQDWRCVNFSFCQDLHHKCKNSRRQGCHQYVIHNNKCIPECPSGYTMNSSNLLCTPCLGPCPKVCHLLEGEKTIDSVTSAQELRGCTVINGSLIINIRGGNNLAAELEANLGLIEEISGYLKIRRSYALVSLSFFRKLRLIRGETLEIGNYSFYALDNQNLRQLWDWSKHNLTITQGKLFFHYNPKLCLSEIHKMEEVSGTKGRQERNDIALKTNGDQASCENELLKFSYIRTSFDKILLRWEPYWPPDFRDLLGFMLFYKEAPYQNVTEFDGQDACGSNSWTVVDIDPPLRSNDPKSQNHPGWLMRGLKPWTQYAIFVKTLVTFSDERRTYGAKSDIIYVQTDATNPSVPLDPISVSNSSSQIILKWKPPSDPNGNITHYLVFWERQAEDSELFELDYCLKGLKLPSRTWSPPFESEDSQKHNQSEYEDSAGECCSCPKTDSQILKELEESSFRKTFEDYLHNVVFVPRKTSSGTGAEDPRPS
Sequence of Insulin receptor (Homo sapiens) (P06213 763-1382 limits assumed): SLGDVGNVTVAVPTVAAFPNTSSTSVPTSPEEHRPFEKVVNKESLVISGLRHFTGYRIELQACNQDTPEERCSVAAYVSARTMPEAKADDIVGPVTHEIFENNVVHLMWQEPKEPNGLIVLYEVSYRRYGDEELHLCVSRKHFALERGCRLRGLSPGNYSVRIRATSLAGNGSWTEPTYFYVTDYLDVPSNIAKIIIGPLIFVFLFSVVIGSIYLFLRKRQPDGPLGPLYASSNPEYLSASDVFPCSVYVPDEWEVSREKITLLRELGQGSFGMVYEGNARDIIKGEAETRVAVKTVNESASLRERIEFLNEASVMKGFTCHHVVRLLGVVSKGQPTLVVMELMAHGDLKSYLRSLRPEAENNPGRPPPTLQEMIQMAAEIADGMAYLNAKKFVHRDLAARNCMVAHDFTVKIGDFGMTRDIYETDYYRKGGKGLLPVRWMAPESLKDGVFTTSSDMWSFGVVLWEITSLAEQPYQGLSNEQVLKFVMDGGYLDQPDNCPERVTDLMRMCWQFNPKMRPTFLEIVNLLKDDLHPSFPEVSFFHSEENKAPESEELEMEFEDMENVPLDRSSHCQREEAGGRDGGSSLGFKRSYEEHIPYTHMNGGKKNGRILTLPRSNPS

For `Ic1cccc(CSc2nnc(-c3ccncc3)o2)c1`, the residual activity (as a rule, the activity still measured, relative to the control) in [1] was 6%; in experiment [2], 82%; in experiment [3], 79%; in [4], 79%; in [5] it was 95%; in [6], 80%. Besides, the residual activity in experiment [7] came to 72%; in experiment [8], 87%; in [9], 79%; in experiment [10], 93%.
